How the values were obtained:
Test in all cases: SPOT peptide array binding signal intensity (averaged, normalized) (arbitrary units (background-subtracted, floor 0; scale differs between SH3 domains)); higher = stronger binding of the SH3 domain to the peptide
AgAbp1 = biological target: AgAbp1
Outline: (§1)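 GST-fused SH3 domains, from four yeast species, were produced in E. coli BL21(DE3) and captured on glutathione Sepharose. Membranes of cellulose carrying synthetic 15-mer peptides, in which cysteines had been replaced by serines, were exposed to each domain at 10 μg/ml overnight at 4°C in TBS-based blocking buffer. After anti-GST antibody, an HRP anti-mouse secondary and luminol, spots were imaged and quantified using Genespotter. Binding signal is normalized and background-subtracted spot intensity, averaged over replicates, in arbitrary units that differ between domains.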

AgBbc1 = biological target: AgBbc1
Outline: as §1

AgBem1-D1 = biological target: AgBem1-D1
Outline: as §1

AgBzz1-D1 = biological target: AgBzz1-D1
Outline: as §1

AgBzz1-D2 = biological target: AgBzz1-D2
Outline: as §1

AgCyk3 = biological target: AgCyk3
Outline: as §1

AgFus1 = biological target: AgFus1
Outline: as §1

AgHof1 = biological target: AgHof1
Outline: as §1

AgHse1 = biological target: AgHse1
Outline: as §1

AgLsb1 = biological target: AgLsb1
Outline: as §1

AgLsb4 = biological target: AgLsb4
Outline: as §1

AgMyo5 = biological target: AgMyo5
Outline: as §1

AgNbp2 = biological target: AgNbp2
Outline: as §1

AgRvs167 = biological target: AgRvs167
Outline: as §1

AgSho1 = biological target: AgSho1
Outline: as §1

AgSla1-D1-D2 = biological target: AgSla1-D1-D2
Outline: as §1

AgSla1-D3 = biological target: AgSla1-D3
Outline: as §1

CaAbp1-D1 = biological target: CaAbp1-D1
Outline: as §1

CaAbp1-D2 = biological target: CaAbp1-D2
Outline: as §1

CaBbc1 = biological target: CaBbc1
Outline: as §1

CaBem1-D1 = biological target: CaBem1-D1
Outline: as §1

CaBzz1-D1 = biological target: CaBzz1-D1
Outline: as §1

CaBzz1-D2 = biological target: CaBzz1-D2
Outline: as §1

CaCyk3 = biological target: CaCyk3
Outline: as §1

CaFus1 = biological target: CaFus1
Outline: as §1

CaHof1 = biological target: CaHof1
Outline: as §1

CaHse1 = biological target: CaHse1
Outline: as §1

CaLsb1 = biological target: CaLsb1
Outline: as §1

CaLsb4 = biological target: CaLsb4
Outline: as §1

CaMyo5 = biological target: CaMyo5
Outline: as §1

CaNbp2 = biological target: CaNbp2
Outline: as §1

CaRvs167 = biological target: CaRvs167
Outline: as §1

CaRvs167-3 = biological target: CaRvs167-3
Outline: as §1

CaSho1 = biological target: CaSho1
Outline: as §1

CaSla1-D1-D2 = biological target: CaSla1-D1-D2
Outline: as §1

CaSla1-D3 = biological target: CaSla1-D3
Outline: as §1

ScAbp1 = biological target: ScAbp1
Outline: as §1

ScBbc1 = biological target: ScBbc1
Outline: as §1

ScBem1-D1 = biological target: ScBem1-D1
Outline: as §1

ScBzz1-D1 = biological target: ScBzz1-D1
Outline: as §1

ScBzz1-D2 = biological target: ScBzz1-D2
Outline: as §1

ScCyk3 = biological target: ScCyk3
Outline: as §1

ScFus1 = biological target: ScFus1
Outline: as §1

ScHof1 = biological target: ScHof1
Outline: as §1

ScHse1 = biological target: ScHse1
Outline: as §1

ScLsb1 = biological target: ScLsb1
Outline: as §1

ScLsb2 = biological target: ScLsb2
Outline: as §1

ScLsb3 = biological target: ScLsb3
Outline: as §1

ScLsb4 = biological target: ScLsb4
Outline: as §1

ScMyo3 = biological target: ScMyo3
Outline: as §1

ScMyo5 = biological target: ScMyo5
Outline: as §1

ScNbp2 = biological target: ScNbp2
Outline: as §1

ScPex13 = biological target: ScPex13
Outline: as §1

ScRvs167 = biological target: ScRvs167
Outline: as §1

ScSho1 = biological target: ScSho1
Outline: as §1

ScSla1-D1-D2 = biological target: ScSla1-D1-D2
Outline: as §1

ScSla1-D3 = biological target: ScSla1-D3
Outline: as §1

SpAbp1-D1 = biological target: SpAbp1-D1
Outline: as §1

SpBbc1 = biological target: SpBbc1
Outline: as §1

SpBzz1-D1 = biological target: SpBzz1-D1
Outline: as §1

SpBzz1-D2 = biological target: SpBzz1-D2
Outline: as §1

SpCyk3 = biological target: SpCyk3
Outline: as §1

SpHof1 = biological target: SpHof1
Outline: as §1

SpHof1-2 = biological target: SpHof1-2
Outline: as §1

SpHof1-3 = biological target: SpHof1-3
Outline: as §1

SpHse1 = biological target: SpHse1
Outline: as §1

SpLsb1 = biological target: SpLsb1
Outline: as §1

SpLsb4 = biological target: SpLsb4
Outline: as §1

SpMyo1 = biological target: SpMyo1
Outline: as §1

SpNbp2 = biological target: SpNbp2
Outline: as §1

SpPex13 = biological target: SpPex13
Outline: as §1

SpRvs167 = biological target: SpRvs167
Outline: as §1

SpSla1-D1-D2 = biological target: SpSla1-D1-D2
Outline: as §1

SpSla1-D3 = biological target: SpSla1-D3
Outline: as §1

Measured: SPOT peptide array binding signal intensity

B1: unnamed (peptide)
chain: AAAPKHAPPPVPNET
5.75: SpHof1-3
1240: CaBzz1-D1
0.167: ScRvs167
2020: AgMyo5
58.8: SpHse1
795: CaMyo5
1720: SpMyo1
1840: ScMyo5
96: AgBzz1-D1
11: AgSla1-D3
66.8: CaBzz1-D2
413: ScBzz1-D1
1.5: SpBbc1
0.5: CaRvs167-3
1370: ScMyo3
≤ 0: all other assays above

B2: unnamed (peptide)
chain: APKHAPPPVPNETDN
≤ 0: AgAbp1 | AgBbc1 | AgBem1-D1 | AgBzz1-D2 | AgCyk3 | AgFus1 | AgHof1 | AgHse1 | AgLsb1 | AgLsb4 | AgNbp2 | AgRvs167 | AgSho1 | AgSla1-D1-D2 | CaAbp1-D1 | CaAbp1-D2 | CaBem1-D1 | CaCyk3 | CaFus1 | CaHof1 | CaLsb1 | CaLsb4
992: CaBzz1-D1
1.75: CaHse1
1790: AgMyo5
115: CaBzz1-D2
110: CaMyo5
2.5: AgSla1-D3
0.25: CaBbc1
72: AgBzz1-D1
